Source: PubChem BioAssay (National Center for Advancing Translational Sciences (NCATS))
Sm TGR block – S. mansoni TGR enzyme inhibition; Q962Y6; Potency, µM (titrated, usually from 114 µM), for inactives: top-dose activity change, negative = inhibition, most hits filed as inhibitors; purified TGR, DTNB reduction, TNB absorbance 405 nm; 360,000 compounds, 3% hits; note: potency is the fitted concentration of half-maximal effect; nearly all actives have a fitted effect of over 60% in size
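TGR 20 nM + NADPH 100 uM (dispensed conc.), cpd preinc 15 min RT; start with NADPH (500 uM addition) then DTNB (15 mM addition). Kinetic TNB absorbance, 405 nm filter. Four-parameter Hill fit across titration.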
FBPA Giardia inh – blocks Giardia fructose-bisphosphate aldolase activity; A8B2U2; purified Giardia FBPA; Potency, µM (titrated, usually from 59.6 µM), for inactives: at the highest dose activity, negative = inhibition, usual class: inhibitors; 290,000 compounds, 0.71% hits; note: potency is the fitted concentration of half-maximal effect; nearly all actives have a fitted effect of over 55% in size
Target sequence (A8B2U2 whole entry, looked up): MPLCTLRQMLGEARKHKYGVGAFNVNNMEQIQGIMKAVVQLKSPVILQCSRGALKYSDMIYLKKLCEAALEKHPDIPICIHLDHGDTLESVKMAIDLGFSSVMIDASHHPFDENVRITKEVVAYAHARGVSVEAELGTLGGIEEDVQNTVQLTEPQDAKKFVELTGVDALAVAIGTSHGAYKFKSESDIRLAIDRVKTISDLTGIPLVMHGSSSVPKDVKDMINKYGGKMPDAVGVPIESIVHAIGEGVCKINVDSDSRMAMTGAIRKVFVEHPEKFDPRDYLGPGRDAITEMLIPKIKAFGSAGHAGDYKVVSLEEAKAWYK
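40 nM FBPA preincubated 10 min at RT with compound (up to 57.5 uM final), then substrate plus GAPDH/TPI/NAD/arsenate coupling and diaphorase/resazurin added. Fluorescence read after 20 min at RT, 525/598 nm.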
HCMV antiviral – blocks human cytomegalovirus replication | HFF cells, HCMV-luciferase reporter, 72 h; hits give low values | activity change, negative = inhibition, % at 57.5 µM | 410,000 compounds, 4.5% hits; in the data active = activity change below about -60%; inconclusive = no clear call, values can overlap the other calls; inactive = above about -39%
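Luciferase read-out from HCMV-luciferase-infected HFFs (MOI 1 PFU/cell) 72 h post infection at 37C; compounds added after 16 h cell attachment; activity normalized between buffer-only basal and Salinomycin (10uM) inhibitor controls.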
Pf growth 48h – inhibits P. falciparum growth in the first generation, 48 h. P. falciparum luciferase growth in erythrocytes, 48 h. Potency, µM (titrated, usually from 28.7 µM), inactives show at the top dose activity change, negative = inhibition, actives largely listed as inhibitors. AID 504832. 310,000 compounds, 5.9% hits; note: potency is the fitted concentration of half-maximal effect
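A one-generation exposure of luciferase-tagged malaria parasites in RPMI 1640/Albumax erythrocyte culture, 37 C and 5% CO2. Inhibition is inferred from decreased luminescence after adding detection reagent.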
Pf growth 96h – inhibits malaria parasite growth, 96 h. P. falciparum luciferase reporter growth, 96 h. Potency, µM (top dose mostly 28.7 µM), for inactives: at the top dose activity change, negative = inhibition, actives largely listed as inhibitors. 320,000 compounds, 6.9% hits. AID 504834; note: potency is the fitted concentration of half-maximal effect
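Two-generation exposure (96 h) targets delayed-death phenotype. Reporter parasites carrying integrated firefly luciferase, in red cells at 2% hematocrit and 0.05% parasitemia final, kept at 37 C, 5% CO2; luminescence loss indicates inhibition.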
* hit, by the source's call; u = inconclusive; x = no result shown; ! = repeats disagree; [ ] = remark or other dose. A selection: hits, their analogues and other compounds. The true share with any hit is near 14%. Unless noted, calls come from the whole dose curve; as a rule, active = well fitted curve in the direction sought with a large enough effect; inconclusive = small, poorly fitted or top-dose-only effect, or another doubt; inactive = no such curve, though single readings can be large; an effect the other way counts as inactive or inconclusive. % is set by controls: 0 for no effect and ±100 for the full control effect.

SMILES	Sm TGR block	FBPA Giardia inh	HCMV antiviral	Pf growth 48h	Pf growth 96h
Cc1cc(NC(=O)COc2ccccc2)cc(-c2nc3ccccc3o2)c1O	-11%	x	2	x	x
O=C(c1ccc(Cn2c(=O)[nH]c3ccccc3c2=O)cc1)N1CCN(c2ccccc2)CC1	1%	2%	u	u	3.3µM*
Cc1ccc(S(=O)(=O)Nc2ccc3c(c2)C(=O)N([C@H](C)CO)C[C@H](C)[C@@H](CN(C)Cc2ccccc2)O3)cc1	x	x	30	x	x
O=C(CNc1cc(S(=O)(=O)N2CCCC2)ccc1OCC(F)(F)F)Nc1cc(Cl)cc(Cl)c1	2%	1%	x	6%	2%
Cc1cc(C)c2c(CC(=O)Nc3ccc(S(=O)(=O)N4CCCC(C)C4)cc3)coc2c1 (centres undefined)	1%	x	-6	x	x
Cc1cccc(-c2cc3nc4c(c(NCc5ccco5)n3n2)CCCC4)c1	0%	-7%	3	-11%	0%
S=C(NCC1(c2ccccc2)CCCC1)Nc1ccccc1	-7%	6%	-97*	7%[0.00184 µM]	u
O=C(Nc1ccc2c(c1)OCCO2)c1ccc(Cl)c(S(=O)(=O)N2CCOCC2)c1	0%	0%	-30	2.6µM*	4%[5.75 µM]
O=C(O)c1ccc2c(=O)n3c(nc2c1)/C(=C/c1cccc(Cl)c1Cl)CCCC3	-5%	13%	59	-25%	12µM*
O=C(c1cccc(S(=O)(=O)N2CCOCC2)c1)N(Cc1nnc(-c2ccccc2Cl)o1)C1CC1	7%	x	-16	u	u
COc1ccc(C2=C(C=C(C#N)C#N)C(c3ccccc3C)c3ccccc3O2)cc1OC (centres undefined)	-30%	-10%	-11	9.3µM*	u
COc1ccc(C2CC(=O)Oc3c(C(CCN4CCN(c5ccccc5)CC4)c4ccc(N(C)C)cc4)c(OC)cc(OC)c32)cc1 (centres undefined)	-14%	-5%	-23	9.3µM*	10µM*
CCn1c2ccc(Cl)cc2c2nc3ccccc3nc21	28µM*	-8%	-3	0%	6%
Cc1ccc(S(=O)(=O)Cc2cc(F)c([N+](=O)[O-])cc2[N+](=O)[O-])cc1	1.8µM*	-5%	x	u	u
CCn1c(O)c(N=NC(=S)NCC2CCCO2)c2ccccc21 (centres undefined)	10%	-13%	-34	-29%	u
COc1ccc(CCn2c(-c3ccc(OC)cc3)nc3c(c(=O)c4ccccc4n3C)c2=O)cc1	-3%	7%	34	-15%	u
COCCn1cnc2c1c(=O)n(Cc1ccc(C#N)cc1)c(=O)n2Cc1ccccc1	-6%	22%	-61*	u	u
COc1ccc(N(C)C(=O)CCS(=O)(=O)c2cccc3nonc23)c(OC)c1	u	1%	14	18%	u
Cc1ccc(N2C(N)=NC(N)=NC23CCCC3)c(C)c1	4%	-5%	-67*	u	u
O=C1CC(c2ccccc2)Cc2[nH]c(=O)c(-c3nc(-c4ccc(F)cc4)cs3)cc21 (centres undefined)	-1%	x	17	x	x
O=C(NCC(=O)N(CCc1ccccc1)C(C(=O)NC1CCCCC1)c1ccncc1)c1ccco1 (centres undefined)	u	11%	1	u	11%
O=C(c1ccc(S(=O)(=O)N2CCOCC2)cc1)N(c1cccc(Cl)c1)C1C=CS(=O)(=O)C1 (centres undefined)	1%	1%	40	u	-28%
COc1ccc(NC(=O)COc2cccc3c2OC(C)(C)C3)cc1OC	-5%	x	u	-27%	u
CCOC(=O)c1ccc(NC(=S)Nc2ccccc2)cc1	u	-8%	13	44%	34%
CCN(CC)c1ccc(-c2nnc(SCC(=O)N(CCOC)c3c(N)n(CC(C)C)c(=O)[nH]c3=O)o2)cc1	-5%	x	-20	1.7µM*	u
SMILES	Sm TGR block	FBPA Giardia inh	HCMV antiviral	Pf growth 48h	Pf growth 96h
CC(C)(C)c1ccc(Nc2n[nH]c3ccccc23)cc1	x	x	-7	x	x
CC(OC(=O)CN1C(=O)c2ccccc2C1=O)C(=O)NC1CCCCC1 (centres undefined)	8%	7%	-28	2%	-14%
O=C(C1CCCN(S(=O)(=O)c2cccc3nonc23)C1)N1CCN(c2ccccc2Cl)CC1 (centres undefined)	10%	0%	-15	12µM*	12µM*
CC(C)(C)n1nnnc1C(c1ccccc1F)N1CCN(C2CCCC2)CC1 (centres undefined)	14%	-1%	49	5%	x
O=C(CNCCc1ccc(F)cc1)Nc1cc(F)ccc1F	9%	u	-6	x	9%
C#CCOCCOCCOCCNc1nc(N2CCN(C(=O)[C@H](CCC(=O)O)n3cc(C(N)Cc4ccc(O)cc4)nn3)CC2)nc(N2CCN(C(=O)[C@H](CCCCN)n3cc(C(N)[C@H](C)CC)nn3)CC2)n1 (some centres undefined)	32µM*	-9%	x	72%	76%
CCc1nc2c(c(=O)c3ccccc3n2C)c(=O)n1CCc1ccc(OC)cc1	-11%	-16%	x	-7%	u
Cc1ccc(/C=C2/C(=O)ON=C2c2ccccc2)o1	5µM*	u	28	41%	15%
CCc1oc(C(=O)O)cc1COC	-10%	-2%	54	26%	-4%
CN(c1ccccc1C(=O)O)S(=O)(=O)c1ccc2c3c(cccc13)C(=O)N2	-25%	5%	42	8%	12µM*
N#C/C(=N\Nc1ccccc1Cl)C(=O)c1ccccc1	1%	-13%	-22	42%	u
COc1ccc(NC(=O)CSCc2cc(=O)c3cc(C)ccc3[nH]2)cc1	-14%	x	0	x	x
C/C(=N/Nc1cc(-c2ccccc2)nc(-c2ccccc2)n1)c1ccc(O)cc1	2%	2%	-65*	u	u
